Screens: PubChem BioAssay, Broad Institute
BioA inh – M. tuberculosis BioA enzyme inhibitors, primary screen, biochemical, plate reader, single point, HTS | hit rate 0.096% among 360,000 | 7,8-diaminopelargonic acid synthase BioA (Mycobacterium tuberculosis) | inhibition, % at 9.99 µM | purified M. tuberculosis BioA enzyme; in the data active = inhibition above about 40%; inconclusive = no clear call, values can overlap the other calls
TcdB inh – TcdB glycohydrolase inhibitors, primary screen, biochemical, single point, plate reader. inhibition, % at 9.99 µM. hit rate 0.24% among 350,000. TcdB glycohydrolase enzymatic assay. Toxin B (Clostridioides difficile), P18177; in the data active = inhibition above about 10%
Yp Topo-I inh – Yersinia pestis topoisomerase I inhibitors, primary screen, biochemical, cleavage product accumulation, plate reader, single point; activity, % at 10 µM; DNA topoisomerase I (Yersinia pestis CO92); Y. pestis Topo-I cleavage product accumulation; AID 504884, 2011; hit rate 0.064% among 360,000; in the data active = activity above about 50%, passing the limit was not always enough; inconclusive = no clear call, values can overlap the other calls
PrP 5UTR inh – inhibition of PrP 5' UTR reporter expression; cell-based PrP 5' UTR mRNA reporter, plate reader; inhibition, % (test concentration not listed); hit rate 0.35% among 340,000; AID 488862, 2010; in the data active = inhibition above about 52%; also: 0 = median of the neutral control wells
PrP UTR cherry – prion 5' UTR mRNA inhibition, cherry-pick retest | shares compounds with PrP 5UTR inh | cell-based prion protein 5' UTR reporter, plate reader | inhibition, % at 2.5 µM | hit rate 48% among 1,100 | AID 504592, 2011; in the data active = inhibition above about 54%; inconclusive = no clear call, values can overlap the other calls
* marks the source's active call; other numbers are inactive results; u = inconclusive; x = no result shown; ! = not active in a repeat. Rows were chosen to be rich in hits. Some 0.57% of all compounds tested hit in one or more screens of this group.

SMILES	BioA inh	TcdB inh	Yp Topo-I inh	PrP 5UTR inh	PrP UTR cherry
COCc1c(Br)c(C)nc(OCC(=O)N/N=C/c2ccco2)c1C#N	x	0.2	-2.6	-0.6	x
Cc1ccc(S(=O)(=O)N(C)C[C@@H]2Oc3ccc(NC(=O)Cn4cnnn4)cc3C(=O)N([C@H](C)CO)C[C@H]2C)cc1	4.3	0.0	x	x	x
COc1ccc2cc3c(N)nn(C(=O)c4ccccc4Cl)c3nc2c1	x	1.1	12.4	57.6*	47.0
N#Cc1ccc(C(=O)N/N=C/c2cn(CC(=O)O)c3ccccc23)c(F)c1	x	11.8*	-3.3	-11.5	x
N/C(=N\OCc1ccc([N+](=O)[O-])cc1)c1ccccn1	x	x	x	85.2*	79.9*
CO[C@H]1CN(C)C(=O)c2ccc(NS(=O)(=O)c3cccc(F)c3)cc2OC[C@H](C)N(C(=O)Cc2cccnc2)C[C@@H]1C	x	-1.1	x	x	x
COc1ccc(-c2noc(CCC(=O)Nc3ccc4c(c3)OCCO4)n2)cc1	-0.6	x	3.0	-7.6	x
O=C(Nc1nc2cc3c(cc2s1)OCCO3)c1ccco1	-2.0	-0.1	-2.1	78.5*	80.6*
O=c1cc(-c2ccc(O)cc2)oc2c1ccc1ccccc12	x	-0.4	-4.9	0.2	x
CC1CCN(C(=O)/C(=C\c2cccs2)NC(=O)c2ccccc2)CC1	x	1.0	8.1	59.1*	-9.6
COc1ccc(C(=O)Nc2ccc3c(c2)OC[C@H](C)N(C)C[C@H](C)[C@@H](OC)CN(C)C3=O)cc1	x	-0.6	x	x	x
COc1ccc(-c2nsc3c(N4CCCCC4)ncnc23)cc1	x	x	-2.5	72.2*	70.0*
CCN(CC)C1CCCCC1NS(=O)(=O)c1ccc(Cl)cc1 (stereo unspecified)	-0.2	1.9	-1.8	79.9*	-7.9
Cc1ccc(S(=O)(=O)Nc2ccc3c(c2)C(=O)N([C@@H](C)CO)C[C@@H](C)[C@H](CN(C)S(=O)(=O)c2ccc(Cl)cc2)O3)cc1	x	0.2	x	x	x
Cc1ccccc1CN(C)C[C@H]1OCc2cn(nn2)CCCC(=O)N([C@H](C)CO)C[C@@H]1C	0.4	-0.4	x	x	x
CC(C)c1ccccc1NC(=S)N1CCN(S(=O)(=O)c2cccs2)CC1	0.4	2.6	-7.4	86.9*	-7.2
Cc1noc(C)c1NC(=O)N(C)C[C@H]1OCCCC[C@@H](C)Oc2ccc(NC(=O)C3CCCCC3)cc2C(=O)N([C@@H](C)CO)C[C@@H]1C	0.2	0.0	x	x	x
O=C(c1ccncc1)N1CC[C@@H]2[C@H](CO)Nc3ccc(-c4ccccc4)cc3[C@@H]21	6.1	1.3	x	x	x
COC1(OC)N=C(N)C2(C#N)C(c3ccccc3)NC(C)=CC12C#N (stereo unspecified)	x	x	0.2	-13.1	x
COc1ccc(OC)c(-c2nnc3n2N=C(c2ccc(OC)c(OC4CCCC4)c2)CS3)c1	-0.5	-5.3	-1.9	64.7*	85.5*
CN1C(=O)c2cc(NC(=O)C3CCC3)ccc2OC[C@@H]2O[C@H](CC(=O)NCc3ccccc3F)CC[C@@H]21	x	0.5	x	x	x
O=C(COc1ccc2ccccc2c1)NNC(=O)c1cnccn1	x	x	-0.8	-14.3	x
COc1cccc(C(=O)OCC(=O)Nc2cc(C)on2)c1OC	-0.9	10.0*	-2.7	-13.4	x
COc1cc(C)c(C(=O)Oc2cc(C)c(C(=O)O)c(O)c2)c(O)c1	0.4	-1.5	-6.3	-14.2	x
CCC1=Nc2cc(C(=O)NCCCOC)ccc2Sc2ccccc21	-1.3	x	-6.6	77.0*	36.2
SMILES	BioA inh	TcdB inh	Yp Topo-I inh	PrP 5UTR inh	PrP UTR cherry
CCC(C)(C)c1ccc(Oc2ccc(N)cc2)cc1	-1.4	-0.2	24.4	87.3*	88.5*
CCOc1ccc2nc(NC(=O)c3ccccn3)sc2c1	3.0	1.0	4.3	63.4*	45.5
Nc1cc(C(Cl)=C(Cl)Cl)c(S(N)(=O)=O)cc1S(N)(=O)=O	-4.4	1.0	-1.6	64.2*	-2.1
C=C(C)COc1ccc(-c2[nH]ncc2-c2ccc(OC)cc2)c(O)c1	x	1.6	-4.8	-7.2	x
CO[C@@H]1CN(C)C(=O)c2cc(NC(C)=O)ccc2OC[C@@H](C)N(Cc2ccc(F)cc2)C[C@H]1C	-0.4	-0.4	x	x	x
CCOC(=O)C(C)Oc1cccc2c(=O)n(CC(=O)NCCc3ccccc3)ccc12 (stereo unspecified)	x	-0.7	13.2	-70.5	x
CC1C(=O)NN=C1c1ccc([N+](=O)[O-])cc1 (stereo unspecified)	x	10.5*	-5.3	-8.0	x
C[C@@H]1CN([C@H](C)CO)C(=O)c2cccc(NS(=O)(=O)c3cn(C)cn3)c2O[C@@H]1CN(C)Cc1ccc(C(=O)Nc2ccccc2N)cc1	x	0.3	x	x	x
CC(=O)N1[C@H](CO)[C@@H](c2ccccc2)C12CN(C(=O)c1ccccc1)C2	x	-0.8	x	x	x
Cc1cc(-c2ccccc2)nc2oc(C(=O)NN)c(N)c12	0.4	-0.7	-3.0	72.3*	1.2
Cc1ccc(S(=O)(=O)N(C)C[C@H]2Oc3ccc(NC(=O)c4ccncc4)cc3CC(=O)N([C@@H](C)CO)C[C@@H]2C)cc1	2.0	x	x	x	x
CC(C)(C)[C@H]1COC(=O)CCCC/C=C\C[C@H](CC(=O)NCCO)C(=O)N1	1.0	-0.3	1.7	57.8*	u
CN1CCN(CC(=O)Nc2cccc(S(=O)(=O)N(C)c3ccccc3)c2)CC1	0.2	0.6	1.4	91.0*	-0.4
O=C(c1cccnc1)N1CCCCN2[C@@H](CO)[C@@H](c3ccc(C#Cc4ccccc4)cc3)[C@@H]2C1	4.6	0.5	x	x	x
CCc1ccc(-c2cn3nc(C)c(C)nc3n2)cc1	-1.4	x	7.9	84.7*	36.4
COc1ccc(-[n+]2c(C)cc(/C=C3\Sc4ccccc4N3C)cc2C)cc1	x	9.8	-1.9	65.9*	u
O=C(Nc1nc2cc3c(cc2s1)OCO3)C1=COCCO1	0.0	0.7	-12.8	69.8*	64.1*
C=C(C1=CCN(S(=O)C(C)(C)C)[C@@H]1CCO)c1ccccc1 (stereo partly specified)	-1.2	0.7	-2.9	58.8*	-13.8
COc1ccc(Cn2c(/C=C/c3ccccc3)nc3ccccc32)cc1	2.7	x	-5.9	-86.6	x
COc1ccc(S(=O)(=O)Nc2ccc3c(c2)C(=O)N([C@H](C)CO)C[C@@H](C)[C@H](CN(C)Cc2ccncc2)OCCCC[C@@H](C)O3)cc1	1.2	-0.3	x	x	x
Cc1nc2cc(-c3ccccc3)sc2c(=O)n1N	x	1.8	13.1	80.9*	78.5*
C[C@@H]1CN([C@@H](C)CO)C(=O)c2cc(NS(=O)(=O)c3ccccc3)ccc2O[C@@H](C)CCCCO[C@H]1CN(C)S(=O)(=O)c1ccc(Cl)cc1	x	2.2	x	x	x
Cc1ccccc1CC(=O)N1CCOCC1	-0.5	-1.0	3.4	-32.5	x
Nc1ccc2c(c1)-c1ccc(F)cc1C2=O	x	3.1	-7.6	81.0*	-1.9
CNc1nc2c(C)cccn2c(=O)c1C=NCc1ccccc1	-1.0	x	0.8	78.4*	3.6
